From PubChem BioAssay (NCATS)
Some of the results follow. Inconclusive results are not listed. Calls follow the shape of the dose curve; as a rule, active = well fitted inhibition curve with a large enough effect; inconclusive = small, poorly fitted or top-dose-only effect; inactive = flat fitted curve, though single readings scatter.

molecular target: Fructose-bisphosphate aldolase (Giardia intestinalis (strain ATCC 50803 / WB clone C6)) (UniProt A8B2U2); assay: qHTS Assay for Inhibitors of Fructose-1,6-bisphosphate Aldolase from Giardia Lamblia: Primary screen confirmation (AID 2787); conditions: purified Giardia aldolase enzyme activity; series mostly up to 57.5 µM; activity change, negative = inhibition: at the top concentration;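 also: aldolase product measured through coupled diaphorase step turning resazurin into fluorescent resorufin; nearly all actives have a fitted effect of over 45% in size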
Text: NIH Chemical Genomics Center [NCGC]
NIH Molecular Libraries Probe Production centers Network [MLPCN]
Assay Provider: Osnat Herzberg, University of Maryland
The objective of this project is to obtain compounds that inhibit Giardia lamblia growth. G. lamblia is a human pathogen which afflicts impoverished nations; it is the most common cause of outbreaks of diarrhea in the United States. During the course of our study of potential drug targets in Giardia, we have identified the Class II (Zn2+ functions in electrophilic catalysis) fructose-1,6-bisphosphate aldolase (FBPA) as an excellent candidate for drug targeting. FBPA is a key glycolytic pathway enzyme, essential for G. lamblia survival. The human FBPA belongs to the Class I aldolases, which have a different substrate binding site structure and a radically different catalytic mechanism (employing a lysine-Schiff base intermediate). Therefore, affinity-based or mechanism-based inhibitors of the Giardia FBPA are expected not to interfere with the catalytic function of the human FBPA.
A glyceraldehyde-3-phosphate dehydrogenase/triose phosphate isomerase/NAD/arsenate coupled assay was adapted to the 1536-well HTP format for use in the primary screen. This was done by coupling it to a diaphorase/resazurin/resorufin reaction that can be monitored by fluorescence (excitation, 544 nm; emission, 590 nm). Compounds identified in this screen will be further evaluated by coupling the glycerol-3-phosphate/triose phosphate isomerase/NADH assay to a phenazine methosulfate/tetranitroblue tetrazolium color reaction. False positives due to the dehydrogenases and diaphorase inhibition will be eliminated, and selectivity assay will triage inhibitors of mammalian triose phosphate isomerase and the Class I FBPA. G. lamblia FBPA inhibitors identified by the in vitro analyses will be examined for growth inhibition of Giardia trophozoites, and for cytotoxicity in human cells.
The present assay was used to confirm hits from the primary screen.
Step,Parameter,Value,Description
1,Enzyme reagent,2 uL,40 nM FBPA w/ 30uM ZnCl2
2,Compound,23 nL,3.68 nM-57.5 uM final concentration
3,Time,10 min,RT Incubation
4,Substrate/detection Reagent,2 uL,Substrate + enzyme coupling system + AmpLite Red kit
5,Time,20 min,RT Incubation
6,Detector,525 nm/598 nm (Fluorescence),ViewLux Fluorescence Read (Read 1)
1,Medium-binding black solid-bottom Kalypsys plates. FRD or Kalypsys dispenser, 2 uL of FBPA enzyme. Bottle kept at 4C.
2,Compound Library (10 mM ,1:5 dilution). Pin-transferred for a [final] range of 3.68 nM-57.5 uM.
4,FRD or Kalypsys dispenser, 2 uL of reaction mixture. Bottle kept at 4C and covered in foil to protect from light.
6,ViewLux Protocol 1194; Excitation filter wheel A (525/20 Pol; BODIPY TMR FP), Emission filter wheel B (598/25 S; BODIPY TMR FP S).
Keywords: Fructose-bisphosphate aldolase, FBPA , Giardia lamblia , Giardia, HTS, Inhibitors
% is scaled to controls: 0 for no effect and ±100 for the full control effect.

Fructose-bisphosphate aldolase (Giardia intestinalis (strain ATCC 50803 / WB clone C6)), sequence (A8B2U2 whole entry, looked up): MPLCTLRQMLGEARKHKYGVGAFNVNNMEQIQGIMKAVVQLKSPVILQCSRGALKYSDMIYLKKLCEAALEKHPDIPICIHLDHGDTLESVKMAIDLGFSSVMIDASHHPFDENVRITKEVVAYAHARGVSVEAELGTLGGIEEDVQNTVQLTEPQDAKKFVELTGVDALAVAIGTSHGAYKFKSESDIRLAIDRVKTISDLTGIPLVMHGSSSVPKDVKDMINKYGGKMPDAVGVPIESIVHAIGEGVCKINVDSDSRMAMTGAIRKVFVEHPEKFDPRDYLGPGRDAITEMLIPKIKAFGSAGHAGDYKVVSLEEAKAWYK

Activity change, negative = inhibition, inactive:
Cc1nnc(N/N=C/c2ccccn2)[nH]c1=O -13.9%, O=[N+]([O-])c1cc([N+](=O)[O-])c2cccnc2c1O -10.8%, COc1ccc(Cl)cc1C(=O)NNC(=O)c1nc2nc(C)cc(C)n2n1 15%, Oc1ccc2ccccc2c1N=Nc1nccs1 -16.3%, Oc1[nH]c2ccc(Br)cc2c1N=Nc1nn[nH]n1 7.96%, O=S(=O)(c1ccc(NC(=S)NN=C(C2CC2)C2CC2)cc1)N1CCOCC1 0.636%, O=c1nc(N/N=C/c2ccco2)cn[nH]1 7.99%, O=C(CN1CCN(Cc2ccccc2)CC1)Nc1ccc(F)c(F)c1 -1.29%, CCN(CC(=O)NC(=O)NCc1ccccc1)Cc1nc2ccccc2c(=O)[nH]1 -0.575%, C=C(C)CNC(=S)N/N=C/c1ccccc1OCC(=O)O 1.59%, Cc1cc(C)nc(N/N=C/c2ccc([N+](=O)[O-])o2)n1 -14.8%, CSc1n[nH]c(=S)n1N -12.2%, CCN1CCc2c(C#N)c(NCc3ccccc3)nc(NCCO)c2C1 -29.6%, Cc1cccc(C)c1OCCN1CCOCC1 1.33%, Cc1nc2ccc(NC(=S)N3CCC(C)CC3)cc2nc1C -29.8%, CCS(=O)(=O)c1cc([N+](=O)[O-])c(Sc2ccccc2N)s1 11.1%, CCc1ccc2c(c1)C1(NN=C(c3ccccc3)S1)C(=O)N2 (stereo not given) 7.54%, Cc1nnc(SCC2=C(C(=O)O)N3C(=O)C(NC(=O)Cn4nc(C)c(Cl)c4C)C3SC2)s1 (stereo not given) -5%, Cn1c(=O)[nH]c(=O)c2c1[nH]c(=S)n2Cc1ccccc1 -3.25%, CC1CCCN(S(=O)(=O)c2ccc(C(=O)Nc3nnc(-c4ccncc4)o3)cc2)C1 (stereo not given) -0.279%, Cc1cc(C)c2c(=O)[nH]c(SCC(=O)Nc3ccc(Br)cc3)nc2n1 6.84%, Cc1ccc(OCCCCc2c(C)n[nH]c2C)cc1 -7.21%, Cc1cnc(NC(=O)c2ccccn2)s1 -2.43%, COc1ccccc1CN1CCN(Cc2cc(OC)c(OC)cc2OC)CC1 0.82%, Cc1cc(C)n(-c2ccc(Cl)c(C(=O)O)n2)n1 0.101%, Cc1cccc(-c2nnc(SCC(=O)O)n2Cc2ccccc2)c1 1.71%, O=C(CSc1cccc[n+]1[O-])c1ccc(-c2ccccc2)cc1 1.49%, Cc1csc(NC(=O)CN2CCCCCC2)n1 2.62%, CC(C)(c1ccccc1)c1ccc(OCCN2CCCC2)cc1 0.817%, COc1cc(CN2CCN(Cc3ccc(C)cc3)CC2)c([N+](=O)[O-])cc1OC -8.67%, Clc1cccc(CN2COc3c(cc(Cl)c4cccnc34)C2)c1 -18.2%, CNC(=S)N/N=C/c1ccc(N2CCOCC2)s1 -10.7%, Cc1ccc(C(=O)Nc2nnc(C3=COCCO3)o2)cc1C -3.19%, O=c1[nH]c(=S)[nH]c2[nH]c(=S)[nH]c12 -17.2%, Cn1nnc(NC(=S)NC(=O)c2ccccc2)n1 1.95%, O=C(Nc1ccccc1Cl)O/N=C(/c1ccccc1)c1ccccn1 -7.81%, CN1CCN(CCCCOc2ccccc2-c2ccccc2)CC1 0.01%, CN1CCCc2cc(C#N)c(=O)[nH]c21 -24%, C=CCNC(=S)/N=c1/ccccn1Cc1ccccc1 2.96%, CN1C(=O)/C(=C\c2ccc(-c3ccccc3)o2)SC1=S -5.06%
